Values joined by “and” are separate entries in the source; they are usually repeats but may differ in a detail not shown here. Equal entries are not always repeated.
Experiments:
Experiment in all cases: cell viability relative to vehicle control; higher = less cytotoxic
Details in all cases: 10 µM
K562 = test system: K562
How it was run: (§1)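 Each screen used CRISPR-edited mutant and wild-type clones from four leukaemia lines. Compounds were acoustically dispensed at a single 10 µM dose, and CellTiter-Glo luminescence was read after 48 h with the supernatant first removed. Viability was analysed in Genedata Screener and given as percent of the on-plate vehicle control.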

MARIMO = test system: MARIMO
How it was run: as §1

MOLM14 = test system: MOLM14
How it was run: as §1

OCI-AML2 = test system: OCI-AML2
How it was run: as §1

| Compound | cell viability (K562; SRSF2 genotype: SRSF2 P95H/wt) | cell viability (K562; SRSF2 genotype: SRSF2 wt/wt) | cell viability (MARIMO; SRSF2 genotype: SRSF2 P95H/wt) | cell viability (MARIMO; SRSF2 genotype: SRSF2 wt/wt) | cell viability (MOLM14; SRSF2 genotype: SRSF2 P95H/wt) | cell viability (MOLM14; SRSF2 genotype: SRSF2 wt/wt) | cell viability (OCI-AML2; SRSF2 genotype: P95H/wt) | cell viability (OCI-AML2; SRSF2 genotype: wt/wt) |
| --- | --- | --- | --- | --- | --- | --- | --- | --- |
| CC(O)c1ccc(S(=O)(=O)NC(=O)NC2CCCCC2)cc1 (centres undefined) [Hydroxyhexamide] | 106% and 96% | 107% | 103% | 99% | 101% | 104% | 104% | 106% |
| Cc1cccc(Nc2ccncc2S(=O)(=O)NC(=O)NC(C)C)c1 [Torsemide (Demadex)] | 100% and 105% | 102% | 101% | 103% | 105% | 101% | 103% | 104% |
| CC(=O)OC1CCC2C3CCc4cc(O)ccc4C3CCC12C (centres undefined) | 96.5% and 85% | 90.6% | 85.8% | 98.9% | 96.9% | 96.2% | 87.7% | 96.1% |
| CCCCCCCCCCCCCCCCCC[N+](C)(C)C [Trimethyloctadecylammonium bromide] | 13.1% and 20% | 48.1% | 12.1% | 16.6% | 0.73% | 0.49% | 0.97% | 2.46% |
| CCN1CCN(C(=O)N[C@@H](C(=O)N[C@@H]2C(=O)N3C(C(=O)O)=C(CSc4nnnn4C)CS[C@H]23)c2ccc(O)cc2)C(=O)C1=O [Cefoperazone (Cefobid)] | 100% and 97.5% | 91.7% | 104% | 101% | 98.1% | 97.3% | 100% | 104% |
| CCCNC(=O)Nc1ccc(Oc2ncnc3cc(OC)c(OC)cc23)cc1Cl | 99.4% and 106% | 99.8% | 108% | 113% | 92% | 105% | 99.5% | 101% |
| CC(=O)OCOC(=O)CN(CC(=O)OCOC(C)=O)c1ccccc1OCCOc1ccccc1N(CC(=O)OCOC(C)=O)CC(=O)OCOC(C)=O | 18.9% and 10.1% | 6.38% | 1.03% | 0.7% | 0.2% | 0.25% | 2.33% | 4.73% |
| Nc1ncnc2c1ncn2[C@@H]1O[C@H](CO)[C@@H](O)[C@@H]1O [Vidarabine monohydrate] | 105% and 101% | 110% | 86% | 98.5% | 97.6% | 103% | 110% | 119% |
| CC(C)CC(CC(=O)NO)C(=O)N[C@@H](Cc1ccc2ccccc2c1)C(=O)N[C@@H](C)C(=O)NCCN (some centres undefined) | 105% | 110% | 112% | 109% | 99.1% | 104% | 110% | 106% |
| C=CC(=O)Nc1ccc2ncnc(Nc3ccc(OCc4cccc(F)c4)c(Cl)c3)c2c1 | 25.1% and 46.8% | 60% | 28.4% | 44.3% | 12.6% | 7.61% | 1.91% | 20.6% |
| Cc1cc(O)cc(OC2OC(CO)C(O)C(O)C2O)c1 (centres undefined) [Orcinol glucoside] | 104% and 100% | 101% | 97.5% | 104% | 102% | 106% | 108% | 95.4% |
| O=c1oc2cc(O)ccc2s1 [Tioxolone] | 95.7% and 106% | 105% | 103% | 101% | 101% | 103% | 102% | 97.4% |
| O=C1c2c(O)cc(O)cc2OC(c2ccc(O)c(O)c2)C1O (centres undefined) [Taxifolin (Dihydroquercetin)] | 97.9% and 94.4% | 91.6% | 91.9% | 96.5% | 100% | 101% | 93.5% | 96% |
| CCC1(c2ccccc2)C(=O)NCNC1=O [Primidone (Mysoline)] | 113% and 104% | 107% | 106% | 114% | 102% | 107% | 98% | 110% |
| CC(C)(C)C1CCC(CC2=C(O)c3ccccc3C(=O)C2=O)CC1 (centres undefined) [Buparvaquone] | 76.6% and 81.5% | 77% | 84.1% | 101% | 63.2% | 42.9% | 80.4% | 75.3% |
| COc1cc2c(N3CCN(C(=O)Nc4ccc(OC(C)C)cc4)CC3)ncnc2cc1OCCCN1CCCCC1 [Tandutinib (MLN518)] | 86.7% and 96.2% | 83.2% | 83.7% | 100% | 17.1% | 14.4% | 34.3% | 43.5% |
| O=C(Nc1ccc(Br)cc1)c1ccc(Br)c(S(=O)(=O)NCc2ccccc2)c1 | 83.5% and 88.7% | 86.8% | 88.5% | 93.7% | 96.9% | 96% | 76.2% | 76% |
| O=C(/C=C/c1ccc(O)c(O)c1)O[C@@H]1C[C@](O)(C(=O)O)C[C@@H](O)[C@H]1O [Chlorogenic acid] | 102% and 109% | 99.4% | 99.4% | 108% | 104% | 102% | 99% | 102% |

— the supplement of paper PMC10981050
